Screening data (PubChem)
rCAG RNA binder: molecules binding r(CAG) RNA repeats | r(CAG) RNA repeat, TO-PRO-1 dye displacement fluorescence | inhibition, % at 3 µM | 370,000 compounds, 1.3% hits | AID 651821;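 active = inhibition above the plate cutoff, the mean of all test compounds on that plate plus 3 SD, cut at about 35% in these data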;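 also: 0% = DMSO alone and 100% = 100 µM mitoxantrone as full dye displacement; higher means more dye released from RNA so lower well fluorescence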
ADAM17 inh: inhibitors of human ADAM17 | AID 720648 | 370,000 compounds, 0.83% hits | P78536 | recombinant ADAM17, EDANS/DABCYL FRET peptide cleavage | inhibition, % at 6.95 µM;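 active = inhibition above the mean of compounds lying between control limits plus 3 SD, set per campaign, cut at about 8.5% in these data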;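 also: 0% = DMSO-only wells as the low control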
Pemphigus Ab inh: blocks pemphigus antibody binding to human desmoglein-3 | P32926 | DSG3-coupled beads, scFv-anti-DSG3-GFP binding, flow cytometry; hits give low values | binding (percent of control), % at 10 µM | 310,000 compounds, 0.48% hits;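 active = binding more than 3 SD below its plate's average and above zero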;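 also: hits lower antibody fragment binding to DSG3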
MPTP block: blocks calcium-induced mitochondrial swelling; isolated mouse mitochondria, Ca2+ swelling absorbance, 30 min; AID 602449; 360,000 compounds, 1.4% hits; inhibition, % at 10 µM;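 active = inhibition of 50% or more, scaled per plate between neutral and stimulator controls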;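 also: 0% = DMSO wells given calcium and 100% = 1 mM EGTA wells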
ADAM10 inh: inhibitors of human ADAM10. recombinant ADAM10, EDANS/DABCYL FRET peptide cleavage, 3 h. inhibition, % at 7 µM. 370,000 compounds, 0.62% hits. O14672;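 active = inhibition above a per-campaign cutoff equal to the mean of compounds falling between control-based bounds plus 3 SD, cut at about 20% in these data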;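 also: 0% = DMSO wells while the 100% control is not disclosed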
proKLK7 act: proKLK7 (human) activation, primary screen | P49862 | activation, % at 7 µM | 370,000 compounds, 0.9% hits | purified proKLK7, EDANS-DABCYL substrate fluorescence; 100% is mature enzyme control, 0% vehicle;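 active = activation above the mean of all tested compounds plus 3 SD, computed per campaign excluding outliers beyond control limits, cut at about 13% in these data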
proKLK7 act conf: confirmation of human kallikrein-7 zymogen activators. shares compounds with proKLK7 act. purified proKLK7, EDANS-DABCYL substrate fluorescence; scaled: vehicle 0, mature enzyme 100. activation, % at 7 µM. 3,200 compounds, 68% hits. AID 686949;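 active = activation, as change over the incubation, above the mean of all tested compounds plus 3 SD, cut at about 13% in these data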
EDANS-DABCYL int: counter-screen for kallikrein-7 activators: EDANS-DABCYL optical interference | shares compounds with proKLK7 act | EDANS-DABCYL substrate fluorescence interference, no enzyme, 4 h; solvent 0%, active enzyme control 100% | activation, % at 7 µM | 3,200 compounds, 80% hits;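 active = activation above the all-compound mean plus 3 SD, ignoring values outside control-based bounds, cut at about 4.8% in these data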;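 also: value is the 4 h activation minus the activation read at time zero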
EDANS interf: optically interferes with EDANS-DABCYL fluorescence, kallikrein-7 activator counter-screen; 250 compounds, 20% hits; EDANS-DABCYL peptide fluorescence interference, no enzyme; AID 720493; shares compounds with proKLK7 act; EC50, µM;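 active = compounds that raise the fluorescence signal in this interference counterscreen, with EC50 at or below 10 µM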;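 also: intact quenched peptide substrate alone read at 355 nm excitation and 520 nm emission; signal is fluorescence gain from T0 to T4 after four hours at room temperature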
Numbers without * were called inactive. Most compounds without a hit are left out; they make up all but 4.7% or so of the library.

`O=c1c(-c2ccc([N+](=O)[O-])cc2)coc2c(O)c(O)ccc12` gave rCAG RNA binder 7.9, ADAM17 inh -0.8, Pemphigus Ab inh 99.6, MPTP block 4.6, ADAM10 inh -1.8 and proKLK7 act 5.6.
CC(=O)N1CCC2(CC1)CC(=O)c1cc(OCC(=O)N3CCOCC3)ccc1O2 was read as rCAG RNA binder 0.4, ADAM17 inh -389.6, Pemphigus Ab inh 98.2, MPTP block 1.6, ADAM10 inh inactive, proKLK7 act 61.6*, proKLK7 act conf 68.7* and EDANS-DABCYL int 65.0*.
For COCc1[nH]nc2c1C(c1ccc(Br)cc1)N(c1ccc(OC)cc1)C2=O (centres undefined) the results were rCAG RNA binder 3.8, ADAM17 inh -2.5, ADAM10 inh -9.0 and proKLK7 act 0.2.
`CCOC(=O)c1c(NC(=O)COC(=O)c2nccnc2N)sc(C(=O)N(C)C)c1C` gave rCAG RNA binder 4.6, ADAM17 inh -149.5, Pemphigus Ab inh 91.0, MPTP block -0.7, ADAM10 inh inactive, proKLK7 act 42.8*, proKLK7 act conf 42.0* and EDANS-DABCYL int 45.8*.
For CCN(CC)CCNC(=O)c1cc2c(s1)-c1ccccc1SC2 the results were rCAG RNA binder 2.8, ADAM17 inh -155.5, Pemphigus Ab inh 110.5, MPTP block 2.1, ADAM10 inh -400.7, proKLK7 act 76.0*, proKLK7 act conf 56.8* and EDANS-DABCYL int 54.7*.
Cc1cc(/C=N/NC(=O)c2ccc(CN3CCOCC3)cc2)c(C)n1-c1ccccc1 was read as rCAG RNA binder -1.8, ADAM17 inh -4.1, Pemphigus Ab inh 105.9, MPTP block -0.7, ADAM10 inh 0.0 and proKLK7 act 0.9.
Cc1cc(C)c2c(n1)nn1c(NCCN3CCOCC3)cc(C)nc21 was read as rCAG RNA binder 0.8, ADAM17 inh inactive, Pemphigus Ab inh 103.9, MPTP block -1.3, ADAM10 inh inactive, proKLK7 act 33.4*, proKLK7 act conf 40.3*, EDANS-DABCYL int 31.9* and EDANS interf >69.5.
`CCc1noc(C)c1C(=O)Nc1cc(S(=O)(=O)N2CCOCC2)ccc1OCC(F)(F)F` gave rCAG RNA binder -3.5, ADAM17 inh -3.4, Pemphigus Ab inh 98.5, MPTP block -1.7, ADAM10 inh -6.7 and proKLK7 act -0.8.
For COc1ccc(-c2cc(C(F)(F)F)n3nc(C(=O)NCCCn4ccnc4)cc3n2)cc1 the results were rCAG RNA binder -1.5, ADAM17 inh -317.3, Pemphigus Ab inh 107.9, MPTP block 0.3, ADAM10 inh inactive, proKLK7 act 57.4*, proKLK7 act conf -215.6 and EDANS-DABCYL int -197.7.
`CC(C)[C@H](NC(=O)C1CCN(S(=O)(=O)c2ccc(F)cc2)CC1)C(=O)NCc1ccco1` gave rCAG RNA binder -1.3, ADAM17 inh -2.1, Pemphigus Ab inh 102.0, MPTP block -1.4, ADAM10 inh 1.6 and proKLK7 act 0.1.
For CCCC(=O)Nc1ccc2nn(-c3ccc(OC)cc3)nc2c1 the results were rCAG RNA binder 3.9, ADAM17 inh inactive, Pemphigus Ab inh 89.5, MPTP block -0.4, ADAM10 inh inactive, proKLK7 act 18.1*, proKLK7 act conf 34.5*, EDANS-DABCYL int -4.2 and EDANS interf >69.5.
S=c1[nH]ncn1/N=C/c1ccco1 was read as rCAG RNA binder 2.4, ADAM17 inh -0.6, Pemphigus Ab inh 103.9, MPTP block 0.0, ADAM10 inh 9.1 and proKLK7 act 0.0.
For N=c1c(C(=O)NCCc2ccccc2)cc2c(=O)n3ccccc3nc2n1Cc1ccco1 the results were rCAG RNA binder 20.0, ADAM17 inh -472.8, MPTP block -0.1, ADAM10 inh inactive and proKLK7 act -9.1.
`CCCc1cc(=O)oc2cc(C)cc(OCC(=O)O)c12` gave rCAG RNA binder -0.2, ADAM17 inh -186.2, Pemphigus Ab inh 100.0, MPTP block 0.3, ADAM10 inh inactive, proKLK7 act 18.8*, proKLK7 act conf 35.6* and EDANS-DABCYL int 34.2*.
For C=CCCN1[C@@H](Cc2ccccc2)COc2ccccc2S1(=O)=O the results were rCAG RNA binder 1.8, ADAM17 inh 2.3, ADAM10 inh -3.9 and proKLK7 act 0.2.
CCc1cccc(NC(=O)COC(=O)/C=C/c2cccs2)c1 was read as rCAG RNA binder -0.3, ADAM17 inh 3.7, Pemphigus Ab inh 101.0, MPTP block -2.6, ADAM10 inh 10.2 and proKLK7 act 0.3.
CC[C@@H]1C(c2ccccc2)=NN(c2ccc(Br)cc2)[C@H]1C(=O)N1CCOC1=O was read as rCAG RNA binder 7.1, ADAM17 inh -67.2, Pemphigus Ab inh 99.2, MPTP block 0.1, ADAM10 inh -248.8, proKLK7 act 27.5*, proKLK7 act conf 1.9 and EDANS-DABCYL int 1.3.
Screening COc1cccc(-c2cc(C(=O)Nc3cccnc3Cl)no2)c1 returned rCAG RNA binder 0.6, ADAM17 inh 0.2, MPTP block -0.8, ADAM10 inh 6.0 and proKLK7 act 0.1.
For Cc1oc2c(CN3CCCCC3)c(O)ccc2c(=O)c1-c1ccc(Br)cc1 the results were rCAG RNA binder -5.2, ADAM17 inh -444.9, Pemphigus Ab inh inconclusive, MPTP block -0.4, ADAM10 inh inactive, proKLK7 act 25.3*, proKLK7 act conf 20.7*, EDANS-DABCYL int 17.4* and EDANS interf >69.5.
Cc1ccc(C(=O)CCC(=O)N(C)CC(=O)Nc2ccccc2Br)cc1 was read as rCAG RNA binder -8.2, ADAM17 inh -5.1, MPTP block -0.4, ADAM10 inh -6.4 and proKLK7 act -0.9.
For Cc1cc(O)cc(=O)n1-c1cccc(Br)c1 the results were rCAG RNA binder 2.9, ADAM17 inh 2.9, ADAM10 inh -3.1 and proKLK7 act -0.1.
`N#Cc1c(N2CCOCC2)nc(N)c2c(N)nc3c(c12)CC(CCl)O3` (centres undefined) gave rCAG RNA binder 8.3, ADAM17 inh -149.3, Pemphigus Ab inh 103.3, MPTP block -0.4, ADAM10 inh -461.3, proKLK7 act 72.7*, proKLK7 act conf 76.0*, EDANS-DABCYL int 19.3* and EDANS interf >69.5.
